According to PubChem BioAssay (NCI):
The panel holds about 83,000 compounds, 20% with a hit somewhere; the sample as a whole holds those more often.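 Each cell line was grown in a 96-well plate and treated with one concentration of compound for 48 hours. Values below 10 were considered active.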 Values without a mark were called inactive. Activity calls are given as the source filed them.

Key:
Experiment in all cases: NCI-60 one-dose screen, 48 h (100 = growth as untreated, 0 = no growth, -100 = all killed)
Settings in all cases: 10 µM unless noted
[1] = test system: RPMI-8226 leukemia
[2] = test system: OVCAR-8 ovarian
[3] = test system: OVCAR-5 ovarian
[4] = test system: OVCAR-4 ovarian
[5] = test system: SK-OV-3 ovarian
[6] = test system: OVCAR-3 ovarian
[7] = test system: HS 578T breast
[8] = test system: NCI/ADR-RES ovarian
[9] = test system: T-47D breast
[10] = test system: BT-549 breast
[11] = test system: MDA-MB-435 melanoma
[12] = test system: SW-620 colon
[13] = test system: MCF7 breast
[14] = test system: HCT-116 colon
[15] = test system: HCC-2998 colon
[16] = test system: KM12 colon
[17] = test system: IGROV1 ovarian

## COc1ccc2c(c1)C(=O)/C(=C/c1ccc(OCC(=O)c3ccc(Cl)cc3)cc1)O2
[1]
  growth: 58.9%
[2]
  growth: 84.9%
[3]
  growth: 105%
[4]
  growth: 78.4%
[5]
  growth: 98.8%
[6]
  growth: 83.7%
[7]
  growth: 115%
[8]
  growth: 98.8%
[9]
  growth: 72.2%
[10]
  growth: 80.5%
[11]
  growth: 92.8%
[12]
  growth: 14.2%
[13]
  growth: 104%
[14]
  growth: 30.1%
[15]
  growth: 21.2%
[16]
  growth: 104%

## C/C(=N\N=C1/SCC(=O)N1c1ccccc1)c1ccco1
[1]
  growth: 72.2%
[2]
  growth: 103%
[3]
  growth: 117%
[4]
  growth: 146%
[5]
  growth: 115%
[17]
  growth: 60.8%
[7]
  growth: 104%
[8]
  growth: 104%
[9]
  growth: 114%
[10]
  growth: 127%
[12]
  growth: 109%
[13]
  growth: 53.7%
[14]
  growth: 92.7%
[15]
  growth: 109%
[16]
  growth: 103%

## CC1(C)N=C(N)N=C(N)N1c1ccc(OCC(=O)Nc2ccccc2)c(Cl)c1
[1]
  growth: 34.5%
[2]
  growth: 21.9%
[3]
  growth: 49%
[4]
  growth: 46.1%
[5]
  growth: 57.3%
[6]
  growth: 56.7%
[7]
  growth: 97.7%
[8]
  growth: 102%
[9]
  growth: 70%
[10]
  growth: 40.6%
[11]
  growth: 25.2%
[12]
  growth: 33%
[13]
  growth: 28.4%
[14]
  growth: 19.2%
[15]
  growth: 29.5%
[16]
  growth: 18.1%

## CC1(C)N=C(N)N=C(N)N1c1cccc(CCCCc2ccccc2)c1
[1]
  growth: -50% (active)
[2]
  growth: 0.546% (active)
[3]
  growth: 38.5%
[4]
  growth: 7.12% (active)
[5]
  growth: 30.3%
[6]
  growth: -16.8% (active)
[7]
  growth: 66.5%
[8]
  growth: 90.3%
[9]
  growth: 18.1%
[10]
  growth: -35.1% (active)
[11]
  growth: -0.215% (active)
[12]
  growth: 25.3%
[13]
  growth: 3.82% (active)
[14]
  growth: 2.07% (active)
[15]
  growth: -9.45% (active)
[16]
  growth: -42.8% (active)

## COc1ccc2c(c1)nnn1c3ncccc3c(N=O)c21
[1]
  growth: -56.2% (active)
[2]
  growth: -30.3% (active)
[3]
  growth: -0.558% (active)
[4]
  growth: 9.93% (active)
[5]
  growth: 9.38% (active)
[6]
  growth: -91.3% (active)
[7]
  growth: -29.7% (active)
[8]
  growth: -8.17% (active)
[9]
  growth: -0.214% (active)
[10]
  growth: -11.7% (active)
[11]
  growth: -5.59% (active)
[12]
  growth: -80.3% (active)
[13]
  growth: -58.7% (active)
[14]
  growth: -86% (active)
[15]
  growth: 12.6%
[16]
  growth: 5.81% (active)

## Cn1c(I)c(C#C[Si](C)(C)C)c(=O)[nH]c1=O
[1]
  growth: 46.5%
[2]
  growth: -11.7% (active)
[3]
  growth: 77.7%
[4]
  growth: -65% (active)
[5]
  growth: 110%
[6]
  growth: -54.1% (active)
[7]
  growth: 10.6%
[8]
  growth: 83.3%
[9]
  growth: 21.9%
[10]
  growth: 40.7%
[11]
  growth: 58.7%
[12]
  growth: -66.5% (active)
[13]
  growth: 82.1%
[14]
  growth: -43.1% (active)
[15]
  growth: -67.1% (active)
[16]
  growth: 103%

## CN(C)C(=O)Nc1nc2cc(Cl)c(Cl)cc2[nH]1
[1]
  growth: -15.7% (active)
[2]
  growth: 13.6%
[3]
  growth: 40.3%
[4]
  growth: 33.9%
[5]
  growth: 20.1%
[6]
  growth: -49.9% (active)
[7]
  growth: 50.8%
[8]
  growth: 3.19% (active)
[9]
  growth: 52.5%
[10]
  growth: 39.5%
[11]
  growth: -24.5% (active)
[12]
  growth: 29.8%
[13]
  growth: 15.4%
[14]
  growth: 1.15% (active)
[15]
  growth: 14.2%
[16]
  growth: 1.99% (active)

## CC1(C)Cc2c(Br)c(Br)c(Br)c(OCC(O)CN3CCN(c4ccccn4)CC3)c2O1 (configuration not stated)
[1]
  growth: 52.1%
[2]
  growth: 88.6%
[3]
  growth: 102%
[4]
  growth: 112%
[5]
  growth: 102%
[17]
  growth: -11.7% (active)
[7]
  growth: 89.2%
[8]
  growth: 75.3%
[9]
  growth: 88.5%
[10]
  growth: 101%
[11]
  growth: 66.8%
[12]
  growth: 85.5%
[13]
  growth: 67.6%
[14]
  growth: 55.5%
[15]
  growth: 92.7%
[16]
  growth: 80.7%

## CCc1c2cc(Cl)ccc2n2cc(Cc3ccccc3)[nH]c(=O)c12
[1]
  growth: 110%
[2]
  growth: 99.1%
[3]
  growth: 93.9%
[4]
  growth: 102%
[5]
  growth: 103%
[17]
  growth: 90.5%
[6]
  growth: 99.2%
[8]
  growth: 100%
[9]
  growth: 104%
[10]
  growth: 101%
[11]
  growth: 102%
[12]
  growth: 99.4%
[15]
  growth: 97.1%
[16]
  growth: 98%

## CC1=C[S+](c2ccccc2)c2cccc3cc4ccccc4c1c23 (configuration not stated)
[1]
  growth: -32.5% (active)
[2]
  growth: -9.27% (active)
[3]
  growth: -32.7% (active)
[4]
  growth: 17.4%
[5]
  growth: 0.639% (active)
[6]
  growth: -82.9% (active)
[7]
  growth: 69.5%
[8]
  growth: 27%
[9]
  growth: -51.9% (active)
[10]
  growth: -10.9% (active)
[11]
  growth: 0.153% (active)
[12]
  growth: -13.4% (active)
[13]
  growth: -49.9% (active)
[14]
  growth: -87.6% (active)
[16]
  growth: -88% (active)

## Clc1ccc(CN2COc3c(ccc4cccnc34)C2)cc1Cl
[1]
  growth: -19.3% (active)
[2]
  growth: -24% (active)
[3]
  growth: 5.97% (active)
[4]
  growth: 11.6%
[5]
  growth: 13.4%
[6]
  growth: -1.22% (active)
[7]
  growth: 55.4%
[8]
  growth: -19% (active)
[9]
  growth: 5.72% (active)
[10]
  growth: 8.99% (active)
[11]
  growth: 12.8%
[12]
  growth: 18%
[13]
  growth: 12.6%
[14]
  growth: -39.1% (active)
[16]
  growth: 7.75% (active)

## CCC1CN2C(=N1)c1ccccc1-c1cc(Cl)ccc12 (configuration not stated)
[1]
  growth: -9.43% (active)
[2]
  growth: -5.17% (active)
[3]
  growth: 35.6%
[4]
  growth: 26.6%
[5]
  growth: 29.6%
[6]
  growth: 20.4%
[7]
  growth: 89.1%
[8]
  growth: 21.3%
[9]
  growth: 21.9%
[10]
  growth: 42.5%
[11]
  growth: 25.4%
[12]
  growth: 18.6%
[13]
  growth: 4.59% (active)
[14]
  growth: 1.68% (active)
[15]
  growth: 28.5%
[16]
  growth: 16.7%

## O=C(/C=C/c1ccco1)c1cccc(Nc2nc(Nc3ccccc3)nc(Nc3ccccc3)n2)c1
[1]
  growth: 38.8%
[2]
  growth: 49.5%
[3]
  growth: 83.6%
[4]
  growth: 62.1%
[5]
  growth: 90.5%
[6]
  growth: 61.8%
[7]
  growth: 92%
[8]
  growth: 75.5%
[9]
  growth: 48.6%
[10]
  growth: 116%
[12]
  growth: 88%
[13]
  growth: 28.3%
[14]
  growth: 40.4%
[15]
  growth: 68.5%
[16]
  growth: 83.7%

## Cc1cc(NCCN(C(C)C)C(C)C)nc(/N=C(\N)Nc2ccc(Cl)c(C(F)(F)F)c2)n1
[1]
  growth: -65.7% (active)
[2]
  growth: -79.2% (active)
[3]
  growth: -55.5% (active)
[4]
  growth: -68.2% (active)
[5]
  growth: -82% (active)
[6]
  growth: -73.6% (active)
[7]
  growth: -48.5% (active)
[8]
  growth: -41.1% (active)
[10]
  growth: -64.6% (active)
[11]
  growth: -73.9% (active)
[12]
  growth: -89.7% (active)
[13]
  growth: -78.4% (active)
[14]
  growth: -100% (active)
[15]
  growth: -96.7% (active)
[16]
  growth: -92.6% (active)
